An excerpt weighted towards active compounds, which were near 1.4% of everything screened.
GLD-1 RNA inh = GLD-1-TGE RNA interaction inhibition (C. elegans). Q17339. purified GLD-1 + fluorescein TGE RNA, fluorescence polarization. inhibition, % at 5.96 µM. 0.44% of 320,000 active;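 active = percent inhibition above a per-plate cutoff, the plate mean of test compounds plus 3 SD, cut at about 30% in these data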
MCL1 BIM primary = MCL1-BIM-BH3 interaction inhibition (human) | Q07820 | GST-MCL1 / FITC-Bim-BH3 fluorescence polarization | inhibition, % at 10.9 µM | 0.68% of 320,000 active | AID 2057;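 active = inhibition above the mean inhibition of all tested compounds plus 3 SD, set per campaign, cut at about 40% in these data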;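 also: higher means more loss of mP so more displacement of Bim peptide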
MEX-5 binding = C. elegans MEX-5 TCR-2 RNA binding activity; Q9XUB2; MEX-5/FITC-TCR2 RNA binding, fluorescence polarization; active compounds read low; activity score (negative = inhibition of binding), % at 10 µM; 0.38% of 300,000 active;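 active = inhibition past about -25% in most replicates, and total fluorescence under double the plate's negative control median, limit read from the data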
Target sequence (Q9XUB2 whole entry, looked up): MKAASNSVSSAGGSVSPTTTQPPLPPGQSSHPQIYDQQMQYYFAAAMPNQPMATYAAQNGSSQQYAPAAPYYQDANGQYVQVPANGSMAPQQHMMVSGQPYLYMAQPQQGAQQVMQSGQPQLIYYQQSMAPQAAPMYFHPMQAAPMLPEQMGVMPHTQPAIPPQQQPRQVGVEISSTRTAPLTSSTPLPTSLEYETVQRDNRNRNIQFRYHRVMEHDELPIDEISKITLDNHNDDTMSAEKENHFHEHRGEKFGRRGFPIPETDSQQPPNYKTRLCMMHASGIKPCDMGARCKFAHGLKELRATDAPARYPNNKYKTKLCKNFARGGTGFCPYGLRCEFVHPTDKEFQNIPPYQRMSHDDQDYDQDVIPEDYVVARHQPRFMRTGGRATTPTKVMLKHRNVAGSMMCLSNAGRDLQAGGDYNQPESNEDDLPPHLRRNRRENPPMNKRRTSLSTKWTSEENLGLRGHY
BCLXL inh = blocks human Bcl-xL binding to Bim BH3 peptide; Q07817; GST-Bcl-xL / FITC-Bim BH3 peptide fluorescence polarization; inhibition, % at 10.9 µM; 0.7% of 320,000 active; AID 2129;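 active = inhibition above the mean of all tested compounds plus 3 SD, cutoff set per campaign, cut at about 30% in these data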;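 also: inhibitors lower millipolarization by displacing the labeled peptide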
EBV gp42 block = inhibitors of Epstein-Barr virus glycoprotein 42. Fluorescence polarization binding assay, mP read-out. AID 1085. inhibition, % (tested at 21.74 µM). Q1HVG2. 0.42% of 220,000 active; in the data active = inhibition above about 50%
Target sequence (Q1HVG2 whole entry, looked up): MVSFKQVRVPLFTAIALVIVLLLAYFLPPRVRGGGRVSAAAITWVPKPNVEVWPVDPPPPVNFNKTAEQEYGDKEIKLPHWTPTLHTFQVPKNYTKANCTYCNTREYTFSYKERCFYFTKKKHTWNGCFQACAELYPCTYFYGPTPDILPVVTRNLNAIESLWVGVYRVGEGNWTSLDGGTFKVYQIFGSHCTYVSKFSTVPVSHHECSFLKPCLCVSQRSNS
eLon inh = E. coli protease La inhibition; P0A9M0; purified E. coli Lon protease, fluorescence polarization; AID 602123; 0.42% of 360,000 active; inhibition, % at 7.94 µM; in the data active = inhibition above about 13%, passing the limit was not always enough
E coli Lon conf = confirmation of E. coli Lon protease inhibitors; inhibition, % at 7.94 µM; AID 602230; purified E. coli Lon, fluorescence polarization; 31% of 1,400 active; shares compounds with eLon inh; in the data active = inhibition above about 16%
Large screens that a line does not name were inactive (follow-up assays come after a bar, where shown).

CCOc1cccc(C2C(C(=O)c3ccc(C)o3)=C(O)C(=O)N2Cc2ccncc2)c1 (centres undefined)	none
O=C(Nc1cccc(S(=O)(=O)NC2=NCCC2)c1)c1cc(=O)[nH]c2ccccc12	none (no result: MEX-5 binding, EBV gp42 block)
Cc1ccc(OCC(=O)N2CCN(S(C)(=O)=O)CC2)cc1	eLon inh 50.4 | E coli Lon conf inactive
O=C(NCCc1ccccc1)c1cccc(NC(=O)C2CCCC2)c1	eLon inh 16.1 (no result: GLD-1 RNA inh, MCL1 BIM primary, MEX-5 binding, BCLXL inh, EBV gp42 block) | E coli Lon conf inactive
Cc1cc2oc(=O)cc(-c3cc4ccccc4o3)c2cc1O	none (no result: EBV gp42 block)
CN(c1ccc(OCC(=O)N2CCOCC2)cc1)S(=O)(=O)c1ccc(Cl)cc1	none
Oc1c(N=Nc2nn[nH]n2)ccc2ccccc12	eLon inh 48 (no result: GLD-1 RNA inh, MCL1 BIM primary, MEX-5 binding, BCLXL inh, EBV gp42 block) | E coli Lon conf 25
COc1ccc(C(NC(=O)c2cc(OC)ccc2OC)c2ccccc2)cc1 (centres undefined)	none (no result: EBV gp42 block)
COc1ccc(OC)c(S(=O)(=O)N2CCC(C(=O)NCC3CCCO3)CC2)c1 (centres undefined)	eLon inh 32.5 | E coli Lon conf inactive
Cc1ccc2c(c1)c(C)c(C)n2CC(O)Cn1nc(C)c(Br)c1C (centres undefined)	eLon inh 15 | E coli Lon conf 23
CC(=O)/C(C[N+]1(C)CCCCC1)=N\O	eLon inh 23 | E coli Lon conf inactive
CCn1c(COc2cccc(C)c2)nnc1SCC(=O)CC(=O)Nc1ccccc1OC	none
Cc1ccc(C(=O)N/C(=C/c2ccccc2)C(=O)NCC2CCCO2)cc1 (centres undefined)	none
Cc1[nH]c(=O)[nH]c(=O)c1S(=O)(=O)N1CCN(c2ccccc2F)CC1	EBV gp42 block 61.3, eLon inh 43.6 | E coli Lon conf inactive
COc1ccc(C(=O)NCC(C)(c2ccccc2)c2ccccc2)cc1S(=O)(=O)N1CCOCC1	none (no result: GLD-1 RNA inh, MCL1 BIM primary, MEX-5 binding, BCLXL inh, EBV gp42 block)
CC(=O)Nc1nc(C)c(Oc2ccccc2)c(=O)[nH]1	eLon inh 23 | E coli Lon conf inactive
CCCCC1=CC2=C(c3ccco3)C(=O)C(C)(OC(=O)c3ccc(OC)cc3)C(=O)C2=CN1CC1CC1 (centres undefined)	eLon inh 39.2 | E coli Lon conf 20.3
CCC(c1nnnn1C1CCCC1)N1CCN(Cc2ccccc2)CC1 (centres undefined)	none
CSCCC(NC(=O)c1ccc(Cl)cc1)C(=O)OCC(=O)Nc1ccc(C#N)cc1 (centres undefined)	eLon inh 35.4 (no result: MEX-5 binding) | E coli Lon conf inactive
Oc1cc(-n2cccn2)c(O)cc1-n1cccn1	none
CCOC(=O)c1c(C)oc2ccc(O)cc12	none
O=C(COC(=O)c1cc2ccccc2cc1O)NC1CCCCC1	eLon inh 25.6 (no result: MCL1 BIM primary, MEX-5 binding, BCLXL inh, EBV gp42 block) | E coli Lon conf inactive
COc1cccc2c1C(=O)c1c(O)c3c(c(O)c1C2=O)C[C@@](O)(C(C)=O)C[C@@H]3O[C@H]1C[C@H](N)[C@H](O)[C@H](C)O1	EBV gp42 block active, eLon inh active (no result: GLD-1 RNA inh, MCL1 BIM primary, MEX-5 binding, BCLXL inh) | E coli Lon conf active
COc1ccc(S(=O)(=O)n2nc(C)c(S(=O)(=O)N3CCOCC3)c2C)cc1OC	none (no result: EBV gp42 block, eLon inh)
O=C(COC(=O)c1ccncc1)NCc1ccccc1	none
CN(CC(=O)Nc1ccc(Cl)cc1)CC(=O)Nc1sc2c(c1C(N)=O)CCC2	none (no result: GLD-1 RNA inh, MCL1 BIM primary, MEX-5 binding, BCLXL inh, EBV gp42 block)
O=C1CNC(=S)N1CCOc1ccccc1	none
CC1CCCCN1CCNC(=O)c1cnn2ccccc12 (centres undefined)	eLon inh 14.3 | E coli Lon conf inactive
COc1cccc(C(=O)CN2C(=O)C(C)(C)Oc3ccc(C(=O)N4CCOCC4)cc32)c1	eLon inh 128.2 (no result: EBV gp42 block) | E coli Lon conf inactive
C=CC[C@H](CC(=O)N(CCO)Cc1ccccc1)C(=O)N[C@H](COC(=O)[C@@H](CC=C)CC(=O)OC(C)(C)C)c1ccccc1	eLon inh 20.0 (no result: MCL1 BIM primary, MEX-5 binding, BCLXL inh, EBV gp42 block) | E coli Lon conf inactive
COc1cc(COCC(O)CN2CCN(CCN3C(=O)c4cccc5cccc(c45)C3=O)CC2)cc(OC)c1OC (centres undefined)	eLon inh 18.1 | E coli Lon conf 17.2
O=C(CN(Cc1ccco1)C(=O)c1ccccc1F)Nc1ccccc1C(F)(F)F	none (no result: MEX-5 binding, EBV gp42 block)
Cc1cc(Cn2nc(C(=O)NCc3cccs3)cc2-c2ccccc2)on1	none (no result: MEX-5 binding, EBV gp42 block)
C/C=C1\NC(=O)[C@H](C)NC(=O)[C@@H](NC(=O)[C@@H](Cc2ccc(O)cc2)NC(=O)[C@@H](NC(=O)/C(C)=C/C)C(C)C)[C@@H](C)OC(=O)[C@H](CCCCc2ccc(O)cc2)NC(=O)[C@@H](CCC(=O)O)NC1=O	none (no result: MCL1 BIM primary, MEX-5 binding, BCLXL inh, EBV gp42 block)
COc1ccc(C(=O)N=C2SC3CS(=O)(=O)CC3N2c2ccccc2)cc1OC (centres undefined)	eLon inh 19.4 (no result: EBV gp42 block) | E coli Lon conf inactive
CC(C)C1Nc2c(O)cc(Cl)c([N+](=O)[O-])c2C2C=CCC21 (centres undefined)	none (no result: GLD-1 RNA inh, MCL1 BIM primary, BCLXL inh)
CCOc1nc(N2CCCCC2)nc(-n2cc(-c3ccccc3)nn2)n1	eLon inh 16 | E coli Lon conf inactive
Cn1c(C(=O)N2CCN(c3nc4ccccc4s3)CC2)cc2sccc21	none
CC(NS(=O)(=O)c1ccccc1)C1CC2CCC1C2 (centres undefined)	eLon inh 22.7 (no result: EBV gp42 block) | E coli Lon conf inactive
CC(=O)C1=C(O)C(=O)N(C)C1c1ccccc1[N+](=O)[O-] (centres undefined)	none
Cc1ccc(NC2=CC(=O)CC(C)(C)C2)c(N)c1	eLon inh 78.7 | E coli Lon conf inactive
O=C(CSc1nnc2c(n1)[nH]c1ccccc12)Nc1ccc(S(=O)(=O)Nc2ncccn2)cc1	eLon inh 17.9 (no result: GLD-1 RNA inh, MCL1 BIM primary, BCLXL inh) | E coli Lon conf 27.8
CCN1CC=C2C(C1)C(c1ccc(Cl)s1)C(C#N)=C(N)C2(C#N)C#N (centres undefined)	GLD-1 RNA inh 76, MCL1 BIM primary 114, MEX-5 binding inconclusive, BCLXL inh 102, EBV gp42 block 88, eLon inh 81 | E coli Lon conf inactive
NCCN1C(=O)c2ccccc2C1(O)c1ccc(Cl)cc1 (centres undefined)	none (no result: GLD-1 RNA inh, MCL1 BIM primary, MEX-5 binding, BCLXL inh, EBV gp42 block)
COC1=CC(C)C2CC3OC(O)CC4C(C)=C(OC)C(=O)C(C2(C)C1=O)C34C (centres undefined)	none (no result: GLD-1 RNA inh, MCL1 BIM primary, MEX-5 binding, BCLXL inh, EBV gp42 block)
COc1ccc(N)cc1-n1c(C)ccc1C	MCL1 BIM primary 45.6, BCLXL inh 38.4, eLon inh 51.6 | E coli Lon conf 18.1
c1ccc(CSc2nnnn2-c2ccc3c(c2)OCCO3)nc1	eLon inh 30 | E coli Lon conf inactive
CCC(CO)Oc1cc(NCc2cccnc2)c2ncn(C(C)C)c2c1 (centres undefined)	eLon inh 27.4 (no result: MCL1 BIM primary, MEX-5 binding, BCLXL inh, EBV gp42 block) | E coli Lon conf inactive
CC(C)(C)c1cc(C(=O)N/N=C/c2ccc(-c3ccccc3[N+](=O)[O-])o2)n[nH]1	GLD-1 RNA inh 75, MCL1 BIM primary 42, BCLXL inh 48, eLon inh 25 (no result: EBV gp42 block) | E coli Lon conf inactive
O=C(Cc1ccccc1)c1c[nH]c(C(=O)NCCCN2CCOCC2)c1	none
Cc1ccc(S(=O)(=O)N2CCn3cccc3C2C)cc1 (centres undefined)	eLon inh 21 (no result: MEX-5 binding, EBV gp42 block) | E coli Lon conf inactive
CCOc1ccc(NC(=O)CC2C(=O)Nc3ccccc3N2C(=O)c2ccccc2)cc1 (centres undefined)	eLon inh 14.7 | E coli Lon conf inactive
N#C/C(=C\C=C\c1ccccc1[N+](=O)[O-])C(=O)NCc1ccccc1	none (no result: EBV gp42 block)

Screening results deposited in PubChem by several laboratories.
